Measurements reported in PubChem BioAssay AID686979 (National Center for Advancing Translational Sciences (NCATS), 2013).
Where “and” joins values, the source holds several entries; their conditions need not be identical. Equal entries are not always repeated. In all, about 420,000 compounds went through this assay and about 50,000 (12%) were called active. Another 26% or so got no clear call; they are omitted. The call rests on the fitted dose curve; in most records, active means well fitted inhibition curve with a large enough effect; inconclusive means small, poorly fitted or top-dose-only effect; inactive means flat fitted curve, though single readings scatter. The list comes from a sample in which actives are over-represented; it also holds similar structures and randomly drawn compounds.

Test: qHTS for Inhibitors of human tyrosyl-DNA phosphodiesterase 1 (TDP1): qHTS in cells in presence of CPT; further: nearly all actives have a fitted effect of over 55% in size
Details: chicken DT40 Tdp1-/-;hTDP1 cells + 20 nM CPT, ATP luminescence, 48 h; series mostly up to 46.2 µM; activity change, negative = growth inhibition: at the top concentration
Procedure, shortened: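 Chicken DT40 Tdp1-/- cells stably complemented with human TDP1 were seeded at 400 cells/well in medium containing 20 nM camptothecin, exposed to pin-transferred compounds, and grown at 37 °C for at least 48 hr. Viability was read as ATP luminescence.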
On the % scale 0 is the no-effect control and ±100 the full control effect; potency means the concentration at half of the fitted maximal effect.

Compound | activity change, negative = growth inhibition | Potency
CCOC(=O)C1(CCOc2ccccc2)CCN(Cc2ccc(C#CCCO)cc2)CC1 |  | 18.4 µM (active)
Cc1ccc2cccc(NC(=O)c3ccc(OC(C)C)cc3)c2n1 |  | 18.4 µM (active)
O=C(Nc1ccc(S(=O)(=O)Nc2ncccn2)cc1)C12CC3CC(CC(C3)C1)C2 | 10.4% (inactive) | 
CC(=O)NC(CC(=O)Nc1nc(-c2ccccc2)c(C(C)=O)s1)c1ccccc1 (stereo not drawn) | -14.9% (inactive) | 
O=C(NN1C(=O)C2C3C=CC(C4CC34)C2C1=O)c1ccc(Cl)cc1 (stereo not drawn) | -0.451% (inactive) | 
Cc1ccc(NC(=O)C2CCCN2S(=O)(=O)c2cccc3cccnc23)c(C)c1 (stereo not drawn) |  | 23.1 µM (active) and 16.4 µM (active)
Cc1ccccc1NC(=O)Cn1c(=O)n(CC2CCCO2)c(=O)c2ccccc21 (stereo not drawn) | -12.1% (inactive) | 
O=C(CN1C(=O)NC2(CCCC2)C1=O)Nc1ccc(F)c(F)c1F | 1.12% (inactive) | 
Cc1cccc(CN2CCC(n3nccc3NC(=O)c3ccccc3C)CC2)n1 | -19.4% (inactive) | 
CC1CCCCC1NC(=O)Cn1cnc2c1c(=O)n(C)c(=O)n2C (stereo not drawn) | -10.2% (inactive) | 
COc1ccc(N2CCN(C(=O)CSCc3nc(-c4ccccc4Cl)oc3C)CC2)cc1 |  | 14.6 µM (active)
NC(=O)COC(=O)c1ccc2c(c1)C(=O)N(Cc1ccco1)C2=O | -16.2% (inactive) | 
CNC(=O)C1CCN(S(=O)(=O)c2c(C)noc2/C=C/c2cccc(C)c2)CC1 | -10.1% (inactive) | 
COc1ccc(C2CC(=O)NC(=O)C2)cc1 | 7.32% (inactive) | 
O=S(=O)(/N=C(/Nc1ccccc1)c1ccccc1)c1cccs1 | -15.8% (inactive) | 
CCC(=O)N1c2ccc(S(=O)(=O)CCC(=O)N3CCN(c4ccccc4)CC3)cc2CC1C (stereo not drawn) | -22.3% (inactive) | 
CCC(=O)N1c2ccccc2NC2=C(C(=O)CCC2)C1c1ccco1 (stereo not drawn) | 25.3% (inactive) | 
C/C(=N/NC(=O)c1ccncc1)c1ccc2c(c1)OCO2 | 1.21% (inactive) | 
COc1ccccc1C(=O)Nc1ccc(C)c(S(=O)(=O)N2CCCCC2)c1 |  | 20.6 µM (active)
COc1ccc(C2CC(c3ccc(C)cc3)Nc3nc(N)nn32)cc1 (stereo not drawn) | -9.25% (inactive) | 
CC(C)Nc1ccc(-n2nc3ccccc3[n+]2[O-])cc1 | 11.5% (inactive) | 
CCSc1nnc(NC(=O)c2cc(=O)c3cc(C)c(C)cc3o2)s1 | -1.36% (inactive) | 

Compound | activity change, negative = growth inhibition | Potency
Cc1ccc(N(C(=O)c2snc(C(N)=O)c2N)C(C(=O)NCC2CCCO2)c2c[nH]c3ccccc23)cc1 (stereo not drawn) |  | 4.61 µM (active)
Cc1ccc(C)c(OCCC(=O)OCC(=O)N2CCN(c3ccccc3)CC2)c1 | -28% (inactive) | 
Cn1cc(/C=C/c2nc3ccccc3c(=O)n2-c2cccc([N+](=O)[O-])c2)c2ccccc21 | -9.1% (inactive) | 
COc1ccccc1OCC(=O)Nc1nnc2n1CCS2 | -2.33% (inactive) | 
CC(N)(C(=O)O)c1ccc(-c2nn[nH]n2)cc1 (stereo not drawn) | -21.6% (inactive) | 
COc1cccc(CNc2nc3nc4c(c(=O)n3[nH]2)CCC4)c1 | 7.39% (inactive) | 
CC(=O)c1cccc(NC(=O)COc2ccc(S(=O)(=O)N3CCOCC3)cc2)c1 | -18.5% (inactive) | 
O=C(COc1cccc2c1CCNC2=O)NC1CCCCC1 | -29.5% (inactive) | 
CCOc1ccc(OCC)c(NC(=O)c2cc(C)nc3c2c(C)nn3-c2cccc(Cl)c2C)c1 | 3.56% (inactive) | 
O=C(CNC(=O)N1CC(=O)Nc2ccccc21)Nc1ccc(Br)cc1F | 6.9% (inactive) | 
CN1C(C(=O)NCC2CC2)CC2Cn3c(nc4ccccc43)C21 (stereo not drawn) | -23.8% (inactive) | 
O=S1(=O)CC(N2CCN(CCO)CC2)CN1C1CCCC1 (stereo not drawn) | -2.16% (inactive) | 
O=S(=O)(Cc1nnnn1-c1ccc(Br)cc1)c1ccc(F)cc1 | -16.3% (inactive) | 
CC(C)(C)c1cc(P(=O)(c2ccccc2)c2ccccc2)ccc1O | -13.8% (inactive) | 
CCCC(O)(CCC)C(=O)NN(C(=O)CCl)c1cccc(C)c1 |  | 4.61 µM (active)
O=C(CCc1ccccc1)Nc1ccc(NC(=O)C2CCCCC2)nc1 | -19.2% (inactive) | 
O=C(CSc1ccc2nnc(-c3ccccc3)n2n1)N1CCCc2ccccc21 | 4.03% (inactive) | 
O=C(NCc1ccncc1)c1cccc(NS(=O)(=O)c2ccc(F)c(F)c2)c1 | -24.5% (inactive) | 
Cc1ccc(C(=O)NCC(c2cccs2)N(C)C)cc1S(=O)(=O)N1CCOCC1 (stereo not drawn) | -21.4% (inactive) | 
COC(=O)Cc1c(-c2[nH]c3ccccc3c2CC(=O)OC)[nH]c2ccccc12 |  | 20.6 µM (active)
CN(C)/C=C/C(=O)c1ccccc1F | -1.6% (inactive) | 
COc1cccc(N(CC(=O)Nc2cccc(F)c2)S(C)(=O)=O)c1 | -23.4% (inactive) | 

Compound | activity change, negative = growth inhibition | Potency
CC1(C(=O)NS(=O)(=O)c2cccs2)CCN1C(=O)Cc1ccc(-c2ccccc2)cc1 (stereo not drawn) | -5.95% (inactive) | 
COc1cccc(N(CC(=O)NC2CCCC2)C(=O)CCCC(=O)Nc2ccccn2)c1 | -0.665% (inactive) | 
Cc1oc(C(N)=O)cc1COc1ccc(C(N)=O)cc1 | 20.8% (inactive) | 
C=CCOc1ccc(/C=C/C(=O)OCC(=O)NCC2CCCO2)cc1 (stereo not drawn) | -16.3% (inactive) | 
CS(=O)(=O)c1ccc(-c2nnc(NC(=O)c3ccc4c(c3)OCCO4)o2)cc1 | -17.5% (inactive) | 
CCc1ccccc1N1CC(c2nc3ccccc3n2CCCCOc2ccccc2)CC1=O (stereo not drawn) | -23.8% (inactive) | 
N[C@@H](Cc1ccccc1)C(=O)N1CCOCC1 | 4.38% (inactive) | 
CCCNC(=O)NC(=O)COC(=O)CC(NC(N)=O)c1ccc(Cl)cc1 (stereo not drawn) | -6.82% (inactive) | 
COc1cc(CCC(=O)Nc2ccncc2Cl)cc(OC)c1OC | -1.48% (inactive) | 
COCCc1nn2c(=O)cc(COC(=O)c3cc(OC)c(OC)c(OC)c3)nc2s1 | -7.66% (inactive) | 
Cc1oc(-c2ccccc2F)nc1CN1CCC(C(=O)NCCc2ccc(Cl)cc2)CC1 |  | 13 µM (active)
COc1ccc(S(=O)(=O)Nc2ccc(S(=O)(=O)N3CCCCC3)cc2)cc1OC |  | inactive
Cc1cc(NC(=O)/C=C/C(=O)N(c2ccccc2C)C(C(=O)NC2CCCC2)c2ccc(F)cc2)no1 (stereo not drawn) |  | 20.6 µM (active)
COc1ccc(OC)c(S(=O)(=O)N2CCCC(C(=O)NCCc3ccccc3)C2)c1 (stereo not drawn) | -18.8% (inactive) | 
CCCOc1cc(C)c(S(=O)(=O)n2nnc3ccccc32)cc1C | 2.86% (inactive) | 
CC(NC(=O)c1ccccc1C(=O)O)c1ccc(-n2ccnc2)cc1 (stereo not drawn) | 7.73% (inactive) | 
Cc1ccc(NC(=O)c2ccc(Cl)nc2)cc1S(=O)(=O)N1CCOCC1 |  | 10.3 µM (active)
CC1(C)CN(c2ccc(-c3ccnc4ncnn34)cc2)C1=O | -8.25% (inactive) | 
COc1ccc(CNC(=O)COC(=O)C2=Cc3ccccc3OC2)cc1 | 5.53% (inactive) | 
COCCC(=O)Nc1ccc2c(c1)CN(C(=O)CCOC)CC2 | -9.78% (inactive) | 
Cc1ccc(S(=O)(=O)CCC(=O)Nc2nnc(CC(C)C)s2)cc1 |  | 20.6 µM (active)
CC1CCCN(C(=O)CN2C(=O)c3ccccc3S2(=O)=O)C1 (stereo not drawn) | -12.1% (inactive) | 

Compound | activity change, negative = growth inhibition | Potency
CC(=O)c1sc(N2C(=O)c3oc4ccccc4c(=O)c3C2c2ccc(C)cc2)nc1C (stereo not drawn) | 7.1% (inactive) | 
CCC1(CC)C(=O)C2=C3C1[C@H](C(=O)OC)C=C(C(=O)OC)C[C@H]3[C@H]1C(=O)N(Cc3ccccc3)C(=O)[C@H]1[C@H]2C (stereo partly drawn) |  | 4.61 µM (active)
O=C(Nc1nnc(C2CC(=O)N(c3ccc(Cl)cc3)C2)s1)c1ccco1 (stereo not drawn) | -24% (inactive) | 
CS(=O)(=O)N1CCc2cc(C(=O)Nc3ccccc3)ccc21 | -7.48% (inactive) | 
O=C(OCC(=O)N1CCN(C(=O)c2ccco2)CC1)c1cccc(O)c1 | 10.2% (inactive) | 
CN(Cc1ccccc1)C(=O)c1cccc(C(=O)N(C)Cc2ccccc2)c1 | -2.28% (inactive) | 
Cc1nc2c(c(C)nn2-c2ccccc2)c(C)c1C | 0.197% (inactive) | 
COc1ccc(CN2C(=O)C(CC(=O)NC3CCCCC3)CC(C(=O)N3CCOCC3)=C2C)cc1 (stereo not drawn) | -10.3% (inactive) | 
O=C(/C=C/c1ccccc1)N/C(=C/c1ccccc1)C(=O)Nc1ccccc1O | -12.3% (inactive) | 
O=C(CCc1nc(CN2CCN(S(=O)(=O)c3ccc(Br)cc3)CC2)no1)N1CCCCC1 | -23.4% (inactive) | 
CCOC(=O)C(=Cc1ccccc1)C(=O)c1ccccc1 |  | 18.4 µM (active)
O=C(CSc1nc2[nH]ncc2c(=O)[nH]1)Nc1ccc(F)cc1 | -14.2% (inactive) | 
Cc1cccc(NC(=O)Cn2c(C(F)(F)F)nc3ccccc32)c1C | -26.9% (inactive) | 
CNc1ncnc2ccc(-c3cccc(NS(C)(=O)=O)c3)cc12 |  | 11.6 µM (active)
Nc1ccc(C(=O)Nc2ccccc2N)cc1 |  | 2.37 µM (active) and 5.8 µM (active)
CCCC(C)C(=O)OCC(=O)Nc1c(Br)cc(C)cc1Br (stereo not drawn) | 3.63% (inactive) | 
O=C(CN(C(=O)CNC(=O)c1cccs1)c1cccc(F)c1)NC1CCCCC1 | 3.13% (inactive) | 
Cc1ccnc(NS(=O)(=O)c2ccc(NC(=O)c3oc4ccc(F)cc4c3C)cc2)n1 | -8.42% (inactive) | 
CCOC(=O)C1CCN(C(c2ccc(F)cc2)c2sc3nc(-c4ccco4)nn3c2O)CC1 (stereo not drawn) | -0.823% (inactive) | 
CCCNC(=O)c1cc(C2CCCCN2C(=O)OC)on1 (stereo not drawn) | -14.1% (inactive) | 
CC(C)n1c(-c2cccs2)nc2ccccc21 | -29.4% (inactive) | 
Cc1ccc(F)cc1NC(=O)c1cccc(N(C)C)c1 | 4.84% (inactive) | 

Compound | activity change, negative = growth inhibition | Potency
Cc1cccc2c1N(CCOc1ccccc1)C(=O)C2=O |  | 2.06 µM (active)
Cc1ccc(C(=O)OCC(=O)Nc2ccc(Cl)cn2)cc1S(=O)(=O)N1CCOCC1 | -6.23% (inactive) | 
Cc1ccc(-n2cc(CN(C)Cc3nccn3C)c(-c3cccc(C)c3)n2)cc1 |  | 20.6 µM (active)
COc1ccc(NC(=O)CN2C(=O)CSc3ccc(S(=O)(=O)N4CCC(C)CC4)cc32)cc1 | -27.1% (inactive) | 
CC(C)(C)c1ccc(NC(=O)COC(=O)CCc2nc3ccccc3c(=O)[nH]2)cc1 | -11.3% (inactive) | 
Cc1ccccc1N1CC(C(=O)Nc2ccc(S(=O)(=O)N3CCCC3)cc2)CC1=O (stereo not drawn) | -23.3% (inactive) | 
c1ccc(-c2ccc3c(c2)NC(C2Nc4cc(-c5ccccc5)ccc4O2)O3)cc1 (stereo not drawn) | -2.09% (inactive) | 
CSc1ccccc1OCc1cc(C(=O)N2C[C@H]3CC[C@H]2C3)no1 | -14.9% (inactive) | 
Cc1ccc(C(=O)N/C(=C\c2cn(C)c3ccccc23)C(=O)N2CCN(C)CC2)cc1 | -15.1% (inactive) | 
Cc1ccc(Cn2c(C)c(C(=O)NCc3ccccc3C(F)(F)F)sc2=O)cc1 | -25.2% (inactive) | 
COc1ccc(C(=O)NC(=S)Nc2ccccc2N2CCN(S(C)(=O)=O)CC2)cc1OC |  | 12.6 µM (active)
COc1cccc(NC(=O)CN(C)C(=O)Cc2ccc(Cl)cc2Cl)c1 | -14.2% (inactive) | 
CCN(CC)c1ccc(NC(=O)CN2C(=O)c3cccnc3Oc3ccc(Cl)cc32)c(C)c1 |  | 9.2 µM (active)
COc1ccc(CCNC(=O)COC(=O)c2ccc[nH]c2=O)cc1 | 3.7% (inactive) | 
COc1ccc(OC)c(C(O)c2nc3ccccc3n2C)c1 (stereo not drawn) | 5% (inactive) | 
COC(=O)C1(C)CC1(c1ccccc1)c1ccccc1 (stereo not drawn) | -29.8% (inactive) | 
O=C(OCC(=O)N1CCOCC1)c1ccc2ccccc2c1 | 1.63% (inactive) | 
O=C(CCc1nnc(Cc2ccc3c(c2)OCO3)o1)NCCc1ccccc1Cl |  | 11.6 µM (active)
C=C(C)Cn1c(N2CCCC2)nc2c1c(=O)[nH]c(=O)n2C | 0.866% (inactive) | 
CC(=O)Nc1ccc(S(=O)(=O)Oc2ccc(Br)cc2C(=S)N2CCOCC2)cc1 | -28.2% (inactive) | 
